A selection: hits, their analogues and other compounds. The true share with any hit is near 1.2%.
RXFP1 ag – activates the human relaxin receptor RXFP1. HEK293T-RXFP1 cAMP TR-FRET, 30 min; response scale: percent of porcine relaxin response, buffer zero. 370,000 compounds, 0.3% hits. Potency, µM (doses to about 57.5 µM), hits mostly activators. Q9HBX9; active = well fitted activation curve with a large enough effect; inconclusive = small, poorly fitted or top-dose-only effect; also: nearly all actives have a fitted effect of over 60% in size
Target sequence (Q9HBX9 whole entry, looked up): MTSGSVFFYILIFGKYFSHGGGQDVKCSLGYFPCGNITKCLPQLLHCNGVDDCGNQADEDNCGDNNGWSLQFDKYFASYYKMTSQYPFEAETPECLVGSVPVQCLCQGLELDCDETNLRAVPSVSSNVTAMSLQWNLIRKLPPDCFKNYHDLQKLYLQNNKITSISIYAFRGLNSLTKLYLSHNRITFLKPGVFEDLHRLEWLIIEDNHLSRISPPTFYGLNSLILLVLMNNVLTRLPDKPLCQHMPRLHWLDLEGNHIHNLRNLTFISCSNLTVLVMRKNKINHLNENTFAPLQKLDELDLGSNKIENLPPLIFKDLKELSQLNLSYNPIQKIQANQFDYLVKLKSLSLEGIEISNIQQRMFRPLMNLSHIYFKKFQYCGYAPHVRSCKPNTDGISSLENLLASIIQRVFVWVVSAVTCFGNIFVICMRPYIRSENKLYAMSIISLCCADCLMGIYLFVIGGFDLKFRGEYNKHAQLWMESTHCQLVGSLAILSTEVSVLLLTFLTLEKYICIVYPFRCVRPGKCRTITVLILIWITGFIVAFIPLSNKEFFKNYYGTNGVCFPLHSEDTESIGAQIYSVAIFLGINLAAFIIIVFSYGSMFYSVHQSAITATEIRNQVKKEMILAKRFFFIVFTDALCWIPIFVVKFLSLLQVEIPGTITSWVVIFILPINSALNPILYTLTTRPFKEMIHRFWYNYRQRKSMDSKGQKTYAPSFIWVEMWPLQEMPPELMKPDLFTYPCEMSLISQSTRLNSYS
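HEK293 cells stably expressing RXFP1, treated 30 min at 37C with compounds plus PDE4 inhibitor Ro 20174; cAMP measured by HTRF TR-FRET. Normalized to buffer and 29 nM porcine relaxin; EC50 by Hill fit.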
gsp antagonist – gsp mutant antagonism; 340,000 compounds, 0.4% hits; gsp-mutant cells, cAMP HTRF, 30 min; Potency, µM (series often up to 76.9 µM), usual class: inhibitors; calls by dose curve; cell line not stated here;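 also: intracellular cAMP measured with PDE inhibitor Ro 20-1724 present during compound exposure; nearly all actives have a fitted effect of over 65% in size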
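HTRF cAMP measurement after 30 min RT detection following 30 min, 37C compound treatment alongside […] (added as 300 uM solution) in G418-selected cells seeded at 2000/well and grown 16–24 h.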
pAkt inh – Akt phosphorylation inhibition | activity change, % for hits at 50 µM | 360,000 compounds, 0.32% hits | Neuro2A IGF-stimulated pAkt S473 HTRF, 20 min; stronger effect = lower value | AID 651550; in the data active = activity change below about -80%; inconclusive = mostly about -51% to -80%
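Neuro2A cells (4,500/well, DMEM with 0.5% FBS) were treated with compound at a single 50 µM final concentration, stimulated with 6 nM IGF for 20 min at 37 °C, and lysed. Phospho-Akt Ser473 was read by HTRF as 665/615 ratio ×10^4.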
gsp ag – activates gsp, the McCune-Albright syndrome mutation. gsp mutant cells, cAMP HTRF, 30 min. Potency, µM (top dose mostly 76.9 µM), hits mostly activators. 340,000 compounds, 0.13% hits; active = well fitted activation curve with a large enough effect; inconclusive = small, poorly fitted or top-dose-only effect, or another doubt; inactive = no such curve, though single readings can be large or run the other way; cell line not stated here;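 also: phosphodiesterase inhibitor Ro 20-1724 added with compounds to block cAMP breakdown; nearly all actives have a fitted effect of over 60% in size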
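Cells stably selected in G418 were plated at 2000/well, grown 16-24 hr, then given compounds in DMSO with the PDE inhibitor […] (300 uM solution added) for 30 min at 37C; cAMP was read by HTRF.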
RXFP1 antagonist – blocks the human relaxin receptor RXFP1 | 350,000 compounds, 0.59% hits | AID 1259400 | HEK293-RXFP1, relaxin-stimulated cAMP HTRF, 30 min; stronger effect = lower value | activity change, negative = inhibition, % at 57.5 µM | Q9HBX9;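 active = activity change of -60% or lower, but not beyond a set lower limit; inconclusive = change between -60% and -40%, or beyond the set limit; inactive = change above -40%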
Numbers stand for hits; [ ] = dose if it differs, or a comment.

For O=C(Cn1nc(-c2ccc3c(c2)OCCO3)ccc1=O)Nc1ccc(-n2cnnn2)cc1 the results were RXFP1 ag inactive, gsp antagonist inactive, pAkt inh inactive, gsp ag inactive and RXFP1 antagonist inactive.
`CC(c1ccccc1)N1C(=O)c2ccc(C(=O)Nc3ccccc3C(=O)O)cc2C1=O` (stereo unspecified) gave RXFP1 ag inactive, gsp antagonist 16µM, pAkt inh inactive, gsp ag inactive and RXFP1 antagonist -74.
Screening O=C(N/N=C/c1cnc(N2CCCCC2)s1)c1ccc(C(F)(F)F)cc1 returned RXFP1 ag inactive, gsp antagonist inactive, pAkt inh inactive, gsp ag inactive and RXFP1 antagonist inactive.
Screening CSc1ccc(S(=O)(=O)Nc2ccc3c4c(cccc24)CC3)cc1 returned RXFP1 ag inactive, gsp antagonist 28.2µM, pAkt inh inactive, gsp ag inactive and RXFP1 antagonist inactive.
`COc1ccc(CCNC(=O)CSc2cn(CCNC(=O)c3ccccc3F)c3ccccc23)cc1OC` gave RXFP1 ag inactive.
Cc1cccc(-n2c(-c3csc4ccccc34)n[nH]c2=S)c1 was read as RXFP1 ag inactive, gsp antagonist inactive, pAkt inh inactive, gsp ag inactive and RXFP1 antagonist -117.
Screening COc1ccc(NC(=O)c2cccc3c(=O)c4c([nH]c23)CCCC4)cc1 returned RXFP1 ag inactive and RXFP1 antagonist inactive.
Screening COc1ccccc1CNC(=O)CCC1N=C2c3ccccc3N=C(SCc3ccc(C)cc3C)N2C1=O (stereo unspecified) returned RXFP1 ag inactive and RXFP1 antagonist inactive.
For CN(C(=O)c1ccc2c(c1)N(Cc1ccccc1F)C(=O)c1ccccc1S2(=O)=O)C1CCCCC1 the results were RXFP1 ag inactive.
For O=C1CCCC/C1=C\Nc1ccc(O)cc1 the results were RXFP1 ag inactive, gsp antagonist inactive, gsp ag inactive and RXFP1 antagonist inactive.
`COC(=O)c1cc2c(=O)c3ccccc3oc2nc1C` gave RXFP1 ag inactive, gsp antagonist inactive, pAkt inh inactive, gsp ag inactive[15.4 µM] and RXFP1 antagonist inactive.
Screening CCOC(=O)C1=C(O)/C(=C/c2cccc(OC)c2O)N=C1C returned RXFP1 ag inactive, gsp antagonist inactive, pAkt inh inactive, gsp ag inactive and RXFP1 antagonist -63.
For COc1ccccc1-c1cc(-c2ccccc2)nc(SC(C(N)=O)c2ccccc2)c1C#N (stereo unspecified) the results were RXFP1 ag inactive, gsp antagonist inactive, pAkt inh -91%, gsp ag inconclusive and RXFP1 antagonist inactive.
`Cc1ccc(-n2nc(CO)c(C(=O)NCCCCc3ccccc3)n2)cc1` gave RXFP1 ag inactive and RXFP1 antagonist inactive.
CCc1cc(C(=O)COc2ccc(F)cc2)c(O)cc1O was read as RXFP1 ag inactive, gsp antagonist inactive, pAkt inh inactive, gsp ag inactive and RXFP1 antagonist inactive.
Screening COc1cccc(-n2ccnc2SCC(=O)Nc2ccc(Cl)c(Cl)c2)c1 returned RXFP1 ag inactive and RXFP1 antagonist inactive.
`Cc1cc(N2CCCCC2)nc2ccc(NC(=O)/C=C/c3ccc(OCCC(C)C)cc3)cc12` gave RXFP1 ag inactive and RXFP1 antagonist inactive.
Screening Cc1ccc2[nH]cc(C(=O)CN3CCC4(CC3)OCCO4)c2c1 returned RXFP1 ag inactive, gsp antagonist inactive, pAkt inh inactive, gsp ag inactive and RXFP1 antagonist inactive.
COC(=O)c1ccc(N2NC(=O)/C(=C/c3cc(OC)c(O)c(OC)c3)C2=O)cc1 was read as RXFP1 ag inactive, gsp antagonist inactive, pAkt inh inactive, gsp ag inconclusive and RXFP1 antagonist inactive.
Screening CC(C)C(=O)N(c1cc2sc(=O)oc2c2ccccc12)S(=O)(=O)c1cccs1 returned RXFP1 ag inactive, gsp antagonist inactive, pAkt inh inactive, gsp ag inactive and RXFP1 antagonist -67.6.
COc1cccc(-c2nc(SCC(=O)Nc3nc(-c4ccccc4)c(C)s3)[nH]c(=O)c2C#N)c1 was read as RXFP1 ag inactive, gsp antagonist inactive, pAkt inh inactive, gsp ag inactive[15.4 µM] and RXFP1 antagonist -71.
O=C(Nc1ccc(O)cc1C(=O)O)c1ccc2c(c1)C(=O)N(Cc1ccco1)C2=O was read as RXFP1 ag inactive, gsp antagonist 32µM, gsp ag inactive and RXFP1 antagonist inactive.
CCOC(=O)CNC(=O)CSc1nc2c(C)cccc2cc1CC was read as RXFP1 ag 14µM, gsp antagonist inactive, pAkt inh inactive, gsp ag inconclusive and RXFP1 antagonist inactive.
Cc1ccc(/C=C/C(=O)NC(=S)Nc2ccc(S(=O)(=O)Nc3cc(C)on3)cc2)cc1 was read as RXFP1 ag inactive, gsp antagonist 35µM, pAkt inh inactive, gsp ag inactive and RXFP1 antagonist inactive.
`N#CCCSc1ncnc2c1oc1ccccc12` gave RXFP1 ag 14µM, gsp antagonist inactive, pAkt inh inactive, gsp ag inactive and RXFP1 antagonist inactive.
For NC(=O)c1ccsc1NC(=O)COC(=O)Cc1c[nH]c2ccccc12 the results were RXFP1 ag inactive, gsp antagonist inactive, pAkt inh inactive, gsp ag inactive and RXFP1 antagonist inactive.
`Cc1nc2nc(SCC(=O)Nc3cccc(Cl)c3)nn2c(C)c1Cc1ccccc1` gave RXFP1 ag inactive and RXFP1 antagonist inactive.
`O=C(COc1ccccc1)Nc1nc(-c2ccc(S(=O)(=O)N3CCOCC3)cc2)cs1` gave RXFP1 ag inactive, gsp antagonist inactive, pAkt inh inactive, gsp ag inactive and RXFP1 antagonist inactive.
CC(C)(C)c1ccc2c(c1)OC(C(=O)N/N=C\c1ccccn1)CO2 (stereo unspecified) was read as RXFP1 ag inactive, gsp antagonist inactive, pAkt inh inactive, gsp ag inactive and RXFP1 antagonist -61.3.
`O=C(CCc1ccc(S(=O)(=O)N2CCOCC2)cc1)Nc1nc(COc2ccccc2)cs1` gave RXFP1 ag inactive, gsp antagonist 28µM, gsp ag inactive and RXFP1 antagonist inactive.
For CCOc1ccc(NC(=O)Nc2ccc3c(c2)N(C)C(=O)CS3)cc1 the results were RXFP1 ag inactive, gsp antagonist inactive, pAkt inh inactive and gsp ag inactive.
For O=C(Nc1ccc2nc(SCC(=O)N3CCOCC3)sc2c1)c1cccc(Cl)c1 the results were RXFP1 ag inactive and RXFP1 antagonist -82.
`O=c1nccc(NCc2ccco2)[nH]1` gave RXFP1 ag inactive, gsp antagonist inactive, pAkt inh -108%, gsp ag inactive and RXFP1 antagonist inactive.
`O=C(NCCS(=O)(=O)N1CCN(c2ccc(F)cc2)CC1)c1cccc(C(F)(F)F)c1` gave RXFP1 ag inactive and RXFP1 antagonist inactive.
